TbREL1 inh – TbREL1 RNA ligase inhibitors, primary screen, biochemical, FRET fluorescence | TbREL1 RNA ligation | inhibition, % at 9.66 µM | 89,000 tested, 0.49% active | RNA-editing ligase 1, mitochondrial (Trypanosoma brucei brucei), P86926;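 active means inhibition above the mean inhibition across all screened compounds plus 3 SD, cut at about 11% in these data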;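 further: 0% = plate median of test wells and 100% = NSC42067 control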
Target sequence (P86926 whole entry, looked up): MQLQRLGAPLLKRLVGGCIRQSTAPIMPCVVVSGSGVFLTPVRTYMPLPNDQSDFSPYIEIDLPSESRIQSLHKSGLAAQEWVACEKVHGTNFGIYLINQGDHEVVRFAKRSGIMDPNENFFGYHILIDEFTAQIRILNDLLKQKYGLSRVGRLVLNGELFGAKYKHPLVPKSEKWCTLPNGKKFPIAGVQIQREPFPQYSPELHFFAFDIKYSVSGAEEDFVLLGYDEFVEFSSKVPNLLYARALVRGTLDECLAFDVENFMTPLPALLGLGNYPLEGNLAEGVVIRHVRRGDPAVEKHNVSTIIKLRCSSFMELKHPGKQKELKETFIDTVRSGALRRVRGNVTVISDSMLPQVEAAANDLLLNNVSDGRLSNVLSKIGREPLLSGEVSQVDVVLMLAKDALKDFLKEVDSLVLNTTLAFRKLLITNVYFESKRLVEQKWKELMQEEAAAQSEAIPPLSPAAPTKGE
TbREL1 confirm – TbREL1 RNA ligase inhibitors, confirmation, biochemical, FRET fluorescence, triplicate; TbREL1 RNA ligation; AID 1117282, 2014; 390 tested, 37% active; inhibition, % at 9.66 µM; shares compounds with TbREL1 inh;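 active means mean inhibition across replicates above a set limit taken from the earlier primary screen, cut at about 11% in these data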;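 further: 0% = REL1 with substrate and DMSO and 100% = REL1 plus control inhibitor NSC42067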
* = called active by the depositor. Many of the other results were omitted from the sample, so hits are more common in it than they were.

SMILES | TbREL1 inh | others
O=C(NCCCc1ccccc1)OC1CC2CC1[C@H]1CCCCN1C2 (some centres not stated) | 3
COc1ccccc1CNC(=O)N(CCc1c(C)[nH]c2ccccc12)Cc1cccs1 | 2
COCCN=C1N[C@@H](c2cccc(C(F)(F)F)c2)C(C(=O)OC)=C(C)N1Cc1ccccc1 | 14* | TbREL1 confirm=18*
O=C(O)c1ccc(S(=O)(=O)c2ccc3c(c2)C(=O)N(NC(=O)c2ccc(O)cc2)C3=O)cc1 | 12* | TbREL1 confirm=2
CCCC1CCC2(CC1)CCC2OC(=O)Nc1ccc(C)cc1 (configuration not stated) | -1
COC(=O)C1CCCN(C(=O)C2CCN(S(=O)(=O)c3cccs3)CC2)C1 (configuration not stated) | 7
O=C(Nc1nc2c(s1)CCCC2)c1ccc(S(=O)(=O)N2CCCc3ccccc32)cc1 | 6
Cc1ccc(OCCN2C(=O)C(=O)c3cc(C)ccc32)cc1 | 12* | TbREL1 confirm=5
O=C(N/N=C/c1ccc(OC(=O)c2ccccc2Cl)cc1)c1cc(O)cc(O)c1 | 12* | TbREL1 confirm=19*
CCOC(=O)[C@@]12CCC3=C1N(CCC3)C(=O)[C@H](CC(=O)NCC13CC4CC(CC(C4)C1)C3)C2 | -3
O=C(NCC(c1ccccc1)c1ccccc1)[C@H](Cc1ccccc1)NC1(C(=O)NC2CCCCC2)CCCCCC1 | 12* | TbREL1 confirm=0
Cc1cc(C)n(CCC(=O)N/N=C/c2ccc(O)cc2O)n1 | 12* | TbREL1 confirm=5
COC(=O)C1=C(C)N(CCCC(=O)O)C(=O)NC1c1ccc2c(c1)OCO2 (configuration not stated) | 2
Cc1n[nH]c(=S)n(NC(=O)/C=C/C(=O)Nn2c(=S)[nH]nc(C)c2=O)c1=O | 20* | TbREL1 confirm=15*
COc1cccc(N(C)C(=O)[C@@H](C)[C@@H](O)c2ccc(Cl)cc2)c1 | 1
COc1ccc(N2CCN(CCCNC(=O)Cn3c(=O)c4cccn4c4c(C)ccnc43)CC2)cc1 | -9
N#C/C(=C/c1ccc(O)c(O)c1)C(=O)NCc1ccc(Cl)cc1 | 46* | TbREL1 confirm=1
CCN(CC)CCCNC(=O)CSc1nnc(-c2ccncc2)n1-c1ccc(OC)cc1 | 3
CC(C)=CCC/C(C)=C/C[C@]12C[C@H](C(=O)O)N(C(=O)OC(C)(C)C)[C@@H]1N(C(=O)OC(C)(C)C)c1ccccc12 | 1
CSCCCNC(=O)C1CCN(S(=O)(=O)c2ccc3[nH]c(=O)oc3c2)CC1 | -1
COc1ccc(C[C@H]2CN3C(=NC[C@@H]3Cc3ccc(O)cc3)N2CCNC(=O)c2ccc(C)c(Br)c2)cc1 | 9
COc1cccc(C2NC(=S)N(Cc3ccc(F)cc3)C(C)=C2C(C)=O)c1 (configuration not stated) | -7
CC(C)(C)OC(=O)NC1CCN(c2nc(-c3ccc(Br)cc3)cs2)CC1 | 3
CCc1ccc(OCCOCCN2CCN(C)CC2)cc1 | 16* | TbREL1 confirm=8
Cn1cc(C(=O)N/N=C/C(Br)=C\c2ccccc2)ccc1=O | -3
SMILES | TbREL1 inh | others
Cc1ccc(OCc2nnc(SCC(=O)Nc3ccc4c(c3)OCO4)n2Cc2ccco2)cc1 | -3
CCn1c(NC(=O)c2ccc(C)cc2)c2ccccc2nc1=O | -4
O=C(c1ccc(-c2ccc([N+](=O)[O-])cc2)o1)N1CCCCCCC1 | -2
Cc1ccc(NC(=O)C2CCN(S(=O)(=O)c3ccc4[nH]c(=O)oc4c3)CC2)cc1F | -1
O=C(CCc1nc(-c2ccccc2F)no1)NCCc1ccccc1F | -3
COc1cccc(NC(=O)CSc2nnc(-c3ccco3)c(-c3ccco3)n2)c1 | 11* | TbREL1 confirm=5
CCCCCCCC(=O)N[C@H]1CC[C@@]23CCCN2C(=O)CCC[C@H]3[C@H]1C | 4
C[C@H]1[C@@H](N)CC[C@@]23CCCN2C(=O)CCC[C@@H]13 | 1
O=C(O)c1cc(N/N=C/c2ccc(-c3ccc(F)cc3)o2)ccc1Cl | -5
C/C(=N\NC(=O)C1CC1)c1ccc(OC(F)F)cc1 | 16* | TbREL1 confirm=4
COC(=O)c1ccc(N2C(=O)CC(SCC(=O)Nc3ccc(OC)cc3)C2=O)cc1 (configuration not stated) | 13* | TbREL1 confirm=3
Cc1ccc(NC(=O)C2CC3CCC2C3)cc1 (configuration not stated) | 5
COC(=O)C1=C(C)N(Cc2ccccc2)C(=NCc2ccccc2)N[C@H]1c1ccccc1 | 5
CC(C)(C)[C@H](NC(=O)c1cc(Cl)cc(Cl)c1)C(=O)N1CCC[C@H]1C(=O)N[C@H](C#N)CC(=O)O | 1
O=C(Nc1ccccc1Cl)O[C@@H]1CC[C@@]23CCCN2C(=O)CCC[C@H]3C1 | -2
O=C(Nc1cc(Cl)ccc1F)C1CCCN(c2nnc(-n3cccc3)s2)C1 (configuration not stated) | 0
CCCC1CCC2(CC1)CCC2OC(=S)Nc1ccc(Br)cc1 (configuration not stated) | -3
C#CCOCCOCCOCCNc1nc(N2CCN(C(=O)[C@H](Cc3ccc(O)cc3)n3cc([C@@H](N)CC(C)C)nn3)CC2)nc(N2CCN(C(=O)[C@H](Cc3cc4ccccc4[nH]3)n3cc([C@@H](N)CC(C)C)nn3)CC2)n1 | 3
CCC(=O)c1ccccc1OCCCN1CCC(Cc2ccccc2)CC1 | 11* | TbREL1 confirm=11*
CC(=O)c1ccc(-c2cc(C(C)=O)c3n(c2=O)CCC3)cc1 | -2
Cc1ccccc1CN1CCCCC(NC(=O)c2ccc(COc3ccccc3)cc2)C1=O (configuration not stated) | 0
C[C@H]1[C@@H](N(C)C)CC[C@@]23CCCN2C(=O)CCC[C@@H]13 | 8
COP1(=O)CCOCC[C@H](CC(C)C)NC(=O)[C@H](CC(C)C)N1 (some centres not stated) | 3
COc1cc(-c2csc(N3CCC(C(N)=O)CC3)n2)cc(OC)c1OC | 8
CCOCCCNC(=O)C1CCN(S(=O)(=O)c2cc3c(cc2Br)CCN3C(=O)CC)CC1 | -2
SMILES | TbREL1 inh | others
Cc1cc(=O)[nH]c(SCC(=O)Nc2cccc(Cl)c2F)n1 | 8
CCCCCCC(=O)NC1CCCCN(Cc2ccc(Cl)cc2)C1=O (configuration not stated) | -2
C#CCOCCOCCOCCNc1nc(N2CCN(C(=O)[C@H]([C@@H](C)CC)n3cc(CCCCN)nn3)CC2)nc(N2CCN(C(=O)[C@H](C)n3cc(CCC(=O)O)nn3)CC2)n1 | 7
O=C(O)c1cccc(S(=O)(=O)N(Cc2ccccc2)c2ccc(Cl)cc2)c1 | -1
CCCCN1CCCOc2cc(Br)ccc2S1(=O)=O | -1
COCCCNCCCCOc1ccc(C)cc1[N+](=O)[O-] | 3
O=S(=O)(c1cccs1)N1CCN(c2cccc(Cl)c2)CC1 | 3
O=c1cc(N2CCN(c3cccc(C(F)(F)F)c3)CC2)[nH]c(=O)n1C1CCCCC1 | -2

Screening results deposited in PubChem BioAssay by The Scripps Research Institute Molecular Screening Center.
